The structures appear in SMILES notation. The whole screen tested about 310,000 compounds, of which about 14,000 (4.5%) showed an effect of 50% or more. Effects have a minus sign here. Only a selection was taken, and strong results are over-represented in it overall.
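Note: peak tail current of the secondary pulse compared with the same well before compound.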

For the assay, the target named is human ether-à-go-go-related gene (hERG) potassium channel (human, UniProt Q12809). Briefly: primary screen, population patch clamp on CHO cells stably expressing hERG; higher = less effect of the substance.
Sequence of human ether-à-go-go-related gene (hERG) potassium channel (Q12809 whole entry, looked up): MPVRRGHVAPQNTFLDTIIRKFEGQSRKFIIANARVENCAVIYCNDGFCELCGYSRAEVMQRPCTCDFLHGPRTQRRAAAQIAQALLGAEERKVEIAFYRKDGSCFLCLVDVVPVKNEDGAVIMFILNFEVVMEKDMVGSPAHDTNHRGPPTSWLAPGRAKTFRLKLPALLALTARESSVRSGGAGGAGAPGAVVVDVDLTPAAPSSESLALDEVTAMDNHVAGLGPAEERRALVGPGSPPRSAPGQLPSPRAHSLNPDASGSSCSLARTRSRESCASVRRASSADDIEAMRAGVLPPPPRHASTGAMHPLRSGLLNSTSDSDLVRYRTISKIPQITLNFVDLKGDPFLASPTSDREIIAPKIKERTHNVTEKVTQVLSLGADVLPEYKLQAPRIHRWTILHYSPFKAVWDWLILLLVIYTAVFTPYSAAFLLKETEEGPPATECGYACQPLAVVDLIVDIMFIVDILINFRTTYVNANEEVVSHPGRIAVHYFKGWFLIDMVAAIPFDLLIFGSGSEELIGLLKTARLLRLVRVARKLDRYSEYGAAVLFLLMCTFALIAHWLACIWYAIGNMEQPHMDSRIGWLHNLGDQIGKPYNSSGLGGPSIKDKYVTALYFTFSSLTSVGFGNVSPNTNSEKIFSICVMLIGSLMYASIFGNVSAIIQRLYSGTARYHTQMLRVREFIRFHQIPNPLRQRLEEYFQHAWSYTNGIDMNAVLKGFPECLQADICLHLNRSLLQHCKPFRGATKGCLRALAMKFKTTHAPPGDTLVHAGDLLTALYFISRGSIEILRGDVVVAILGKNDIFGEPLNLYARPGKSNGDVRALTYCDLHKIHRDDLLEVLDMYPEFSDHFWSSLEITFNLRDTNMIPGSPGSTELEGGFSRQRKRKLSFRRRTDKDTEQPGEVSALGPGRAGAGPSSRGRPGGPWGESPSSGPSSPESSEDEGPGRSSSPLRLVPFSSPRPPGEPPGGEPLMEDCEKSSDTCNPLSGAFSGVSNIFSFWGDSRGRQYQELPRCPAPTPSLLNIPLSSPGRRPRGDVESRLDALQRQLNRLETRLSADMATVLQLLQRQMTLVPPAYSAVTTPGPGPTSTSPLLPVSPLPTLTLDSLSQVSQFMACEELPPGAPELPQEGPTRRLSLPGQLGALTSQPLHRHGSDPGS
Turning to `CCn1nnc(-c2ccccc2NC(=O)c2ccc(-n3cnnn3)cc2)n1`, the “hERG current change (%, negative = inhibition) at 10uM” value was -21.9%.
Take `COc1ccc(S(=O)(=O)N(CC(=O)NC2CC2)c2ccc(C)cc2)cc1`: the “hERG current change (%, negative = inhibition) at 10uM” value was -0.125%.
The figure for `N#Cc1sc2nc(-c3cccs3)cc(-c3ccc(Cl)cc3)c2c1N` is -2.05%; for `OC1CCCN(Cc2ccc3ccc4cccc5ccc2c3c45)C1` (stereo not drawn) it is -4.79%; for `OCCC1CN(Cc2cccn2-c2cccnc2)CCN1Cc1ccc(F)cc1` (stereo not drawn) it is -56.9%.
Regarding `CCOC(=O)CSc1nnc2n1C(C)(C)Cc1ccccc1-2`, the “hERG current change (%, negative = inhibition) at 10uM” value is on record as -4.66%.
The figure for `CCN=C1SC(CC(=O)NCC)C(=O)N1CC` (stereo not drawn) is -12.5%.
As for `CCN1CCN(c2nc3c(C)cccn3c(=O)c2/C=C(\C#N)S(=O)(=O)c2ccccc2)CC1`, the figure is -15.7%; as for `Cc1ccc(S(=O)(=O)/N=C/N(C)C)cc1`, 0.768%.
The figure for `Cc1ccc2nc(N(CCCN(C)C)C(=O)c3cc4ccccc4oc3=O)sc2c1.Cl` is -33.7%.
For the compound `O=C1OCCN1C(=O)[C@H]1[C@H](c2ccc([N+](=O)[O-])cc2)C(c2cccc(Cl)c2)=NN1c1ccccc1`, the “hERG current change (%, negative = inhibition) at 10uM” value is on record as 5.99%.
The figure for `CCC1CCCCN1CCCNC(=O)c1cn(C)c2ccc(S(=O)(=O)N(C)C3CCCCC3)cc2c1=O` (stereo not drawn) is -62.8%.
Regarding `COc1cc(/C=N/NC(=O)c2cc(-c3ccccc3)nc3ccccc23)ccc1O`, the “hERG current change (%, negative = inhibition) at 10uM” value was 6.54%.
As for `O=C(CN1CCN(C(=O)C2CC2)CC1)Nc1cc(C(F)(F)F)cc(C(F)(F)F)c1`, the figure is -54.4%; as for `Cc1ccc(Cl)cc1N1CCN(CC(O)COC(C)C)CC1.Cl` (stereo not drawn), -63.7%.
As for `N=c1c(C(=O)NC2CCCC2)cc2c(=O)n3ccccc3nc2n1CCN1CCOCC1`, the figure is -91.9%.
With `COC(=O)Cc1ccc(NC(=S)N2CCCC(C)C2)cc1` (stereo not drawn), the “hERG current change (%, negative = inhibition) at 10uM” value was determined as 12.7%.
The figure for `Cc1ccc(CNC(=O)C2CCCN(Cc3cnn(-c4ccccc4)c3-n3cccc3)C2)cc1` (stereo not drawn) is -65.3%; for `COC(=O)c1ccc(N=Cc2c(C(F)(F)F)[nH][nH]c2=O)cc1` it is 27.2%.
Consider `COc1cccc(C(=O)N2CCC(N3CC(C)OC(C)C3)CC2)c1.O=C(O)C(=O)O` (stereo not drawn), for which the “hERG current change (%, negative = inhibition) at 10uM” value is listed as 14.4%.
For `Cc1ccc(/C=C2\OC(=O)c3ccccc32)cc1`, the “hERG current change (%, negative = inhibition) at 10uM” value is listed as 14.9%.
The figure for `O=C(NCCN1CCOCC1)C1CCC(=O)N1Cc1ccc(F)cc1` (stereo not drawn) is 1.05%.
As for `CCc1cccc(NC(=O)C2CCCN(c3ncnc4c3nc3n4CCCCC3)C2)c1` (stereo not drawn), the figure is -46.4%.
The figure for `COc1ccc(C(=O)Nc2cc(C(=O)O)cc(C(=O)O)c2)cc1Cl` is 19.5%; for `O=C(O)C(=O)O.O=[N+]([O-])c1ccc(OCCN2CCNCC2)cc1` it is -76%.
Turning to `COc1ccc(NC(=S)N2CCC(NC(=O)c3cccc(F)c3)CC2)cc1`, the “hERG current change (%, negative = inhibition) at 10uM” value is given as -16.7%.
The figure for `Cc1cccc(NC(=O)COc2ccccc2C)n1` is 7.83%.
Regarding `CCOC(=O)C1CCCN(C(=O)CSc2ccc(NC(C)=O)cc2)C1` (stereo not drawn), the “hERG current change (%, negative = inhibition) at 10uM” value is 14.9%.
As for `O=C(c1ccco1)N1CCN(C(=O)c2ccc(COc3ccc(F)cc3)o2)CC1`, the figure is -62.6%.
The figure for `COc1ccc(NC(=S)N2CCC(c3nc4ccc(Cl)cc4[nH]3)CC2)c(OC)c1` is -42.6%; for `CCc1cccc(C)c1NC(=O)C1CCCN(S(C)(=O)=O)C1` (stereo not drawn) it is 23.6%.
The figure for `CC1CC(C)CN(C/C=C/c2ccccc2[N+](=O)[O-])C1` (stereo not drawn) is -55.9%; for `O=C(c1cccs1)N1CCN(Cc2ccccc2)CC1` it is -12.2%.
For the compound `COc1ccc(CN2CCc3ccccc3C2)c(OC)c1`, the “hERG current change (%, negative = inhibition) at 10uM” value came out at -28.4%.
The figure for `COC(=O)C1CCN(c2ccc([N+](=O)[O-])cc2)CC1` is -21.7%.
The figure for `COc1cc(-c2noc(C)c2C#Cc2ccsc2)cc(OC)c1OC` is 10.8%; for `CCOC(=O)CSC1=N/C(=C\c2ccc(OC)c(OC)c2)C(=O)N1C` it is -69.7%; for `CN1CCC(OC(=O)COc2ccccc2)CC1.Cl` it is 15.1%.
As for `Cc1ccc(Cn2c(=O)c3ccccc3n3c(CCC(=O)O)nnc23)cc1`, the figure is 10.9%; as for `COCCN(Cc1cccs1)S(=O)(=O)c1ccc(-c2ccc(=O)[nH]n2)s1`, -46.8%; as for `CNC(=O)c1ccsc1NC(=O)C1CCN(S(=O)(=O)c2cccs2)CC1`, -55.1%.
As to `CNC1=CC(=O)CC(c2ccccc2)C1` (stereo not drawn), the “hERG current change (%, negative = inhibition) at 10uM” value is given as -1.58%.
The figure for `OCCC1CN(Cc2cccn2-c2ccccn2)CCN1C1CCCC1` (stereo not drawn) is -18.9%.
The figure for `CCCCNC(=O)COC(=O)c1ccc(F)cc1Cl` is -10.8%.
As for `CCCCN(CC(=O)NC(C)(C)C)C(=O)C(=O)Nc1ccc2c(c1)OCCO2`, the figure is -0.704%.

These data come from PMC4336329 (PLoS ONE, 2015).
